In the library only some 3.6% were active in any assay of this set; here they are far more common.
TDP43 rescue = inhibitors of TDP-43 toxicity in yeast. AID 652104. 410,000 tested, 1.8% active. TDP-43 expressing yeast growth rescue, BacTiter-Glo, 24 h. Potency, µM (series often up to 46.1 µM), inactives show top-dose growth rescue (activation), most hits filed as activators; also: % of control where 0% means no effect; nearly all actives have a fitted effect of over 50% in size
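Yeast expressing TDP-43 (pregrown in raffinose, seeded at OD600=0.02 in galactose medium) exposed to compounds 24 hr at 30 deg C. Growth read by BacTiter-Glo luminescence; rescue of toxicity appears as increased signal.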
MmCpn inh = M. maripaludis TRiC chaperonin inhibition; AID 504842; 330,000 tested, 0.031% active; Potency, µM (series often up to 76.9 µM), for the others: top-dose activity, negative = inhibition, actives largely listed as inhibitors; purified Mm-Cpn ATPase, ADP Transcreener TR-FRET; also: % is scaled to controls: 0 for no effect and ±100 for the full control effect; nearly all actives have a fitted effect of over 80% in size
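TR-FRET (320 nm excitation; 590 and 665 nm emission) reports ADP made from 10 uM ATP by 25 nM enzyme; compounds were preincubated 10 min, reaction run 30 min, both at 37°C.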
aSyn rescue = rescues yeast growth from alpha-synuclein toxicity | Yeast expressing alpha-synuclein, growth rescue, BacTiter-Glo, 24 h | Potency, µM (doses to about 46.1 µM), for inactives: at the top dose growth rescue (activation), hits mostly activators | 370,000 tested, 0.14% active; also: % of control where 0% means no effect; nearly all actives have a fitted effect of over 65% in size
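Screening used galactose-induced yeast with toxic alpha-synuclein levels, exposed to compound for 24 hr at 30 deg C. Cell growth, read with BacTiter-Glo luminescence, gave the measured signal.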
FUS suppressor = FUS proteinopathy suppression in yeast. S. cerevisiae FUS-expressing, growth rescue, OD600, 24 h. Potency, µM (titrated, usually from 76.6 µM), most hits filed as activators. 390,000 tested, 0.24% active;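 also: plate controls were DMSO vehicle for no effect and reference control for full effect; nearly all actives have a fitted effect of over 55% in size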
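Galactose (2%) drives FUS expression in yeast precultured in raffinose; seeding density OD 0.005. Test compounds incubated 24hr at 30C and 99% humidity before absorbance at 600 nm was measured.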
Abeta rescue = compounds reversing amyloid beta toxicity in yeast; yeast expressing A-beta42, growth rescue, OD600, 48 h; response scale: 0% DMSO, 100% iron-clioquinol control; Potency, µM (doses to about 46.1 µM), usual class: activators; 410,000 tested, 0.063% active; also: nearly all actives have a fitted effect of over 55% in size
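Yeast growth medium received pinned compounds, then yeast cells expressing toxic A-beta were added; plates incubated at 30 C for 48 hr. Growth read as absorbance at 600 nm, normalized to DMSO and equimolar FeCl3 plus clioquinol controls.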
ClpP mod = qHTS Assay for Activators of ClpP; purified B. subtilis ClpP, FRET peptide cleavage, 20 min; Potency, µM (highest dose often 57.5 µM), without a hit: top-dose activity change, negative = active; 340,000 tested, 1.9% active; AID 651965, 2013; active = well fitted falling curve with a large enough effect; inconclusive = small, poorly fitted or top-dose-only effect; inactive = no such curve, though single readings can be large or run the other way; also: the source files actives as falling curves though it sought activators and does not explain the sign; nearly all actives have a fitted effect of over 65% in size
Target sequence (P80244 whole entry, looked up): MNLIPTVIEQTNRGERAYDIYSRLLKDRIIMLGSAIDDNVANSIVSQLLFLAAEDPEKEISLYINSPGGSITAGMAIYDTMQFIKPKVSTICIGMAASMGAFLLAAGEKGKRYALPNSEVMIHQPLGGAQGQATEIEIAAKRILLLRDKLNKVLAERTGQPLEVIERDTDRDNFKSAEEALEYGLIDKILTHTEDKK
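FRET quenching reversal measured ClpP activation: 10 microg/mL B. subtilis ClpP at pH 8 with the FRET-FV decapeptide, read at 430 nm after 320 nm excitation. The 20-min minus 0-min signal was scaled between DMSO/no-enzyme wells and ADEP (5.8 microM final).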
Starred values were filed as active, the others as inactive; i = inactive; u = inconclusive; x = no result given; [ ] = remark or other dose. Unless noted, calls follow the shape of the dose curve; as a rule, active = well fitted curve in the direction sought with a large enough effect; inconclusive = small, poorly fitted or top-dose-only effect, or another doubt; inactive = no such curve, though single readings can be large; an effect the other way counts as inactive or inconclusive. Potency is read from the fitted curve at half-maximal effect.

SMILES	TDP43 rescue	MmCpn inh	aSyn rescue	FUS suppressor	Abeta rescue	ClpP mod
Cc1ccc(N2CC(NC(=O)c3cccc(Cl)c3)CC2=O)cc1C (stereo not given)	27%	x	x	i	i	2%
Cc1ccc(C(=O)Nc2ccc3oc(-c4cccnc4)nc3c2)c(Cl)c1	0%	x	x	i	i	u
CCC1CCc2sc(C(=O)N(C)CC(=O)Nc3ccc(N4CCOCC4)cc3)cc2C1 (stereo not given)	8.9µM*	0%	6%	i	i	0%
CC(C)CNc1oc(-c2ccco2)nc1C#N	u	-1%	-9%	i	i	18µM*
CC(C)N(C(=O)CSc1nc2ccc(Cl)cc2[nH]1)c1ccccc1	35µM*	x	x	i	i	1%
Cc1ccc(CNC(=O)c2cn(C3CCCCC3)c(=O)c3c2c2ccccc2n3C)o1	1%	-1%	1%	i	i	u
CCOc1ccc(N=Nc2ccc(O)c3ncccc23)cc1	u	-1%	13µM*	i	u	x
O=C(CSc1nnnn1-c1cccc2c1CCCC2)N1CCOCC1	4%	-4%	12%	i	i	-1%
COc1cccc(NC(=O)c2cc(-c3ccccn3)nc3ccccc23)c1	25µM*	-2%	-3%	x	i	12%
CCc1cccc2sc(N3CCN(C(=O)c4cc5ccccc5cc4OC)CC3)nc12	11%	x	x	i	i	-16%
Cc1ccc(SC[C@H](C)CN2CCC(NC(=O)OCc3ccccc3)CCC2=O)cc1 (stereo not given in full)	u	x	25µM*	u	i	-3%
CC1=CC(c2ccccc2)n2nc(N3C(=O)CCC3=O)nc2N1 (stereo not given)	-1%	2%	6%	i	i	28µM*
COC(=O)c1sccc1NC(=O)Nc1ccc(OC)cc1OC	20%	-3%	-1%	i	i	0%
CCOc1ccccc1CNC(=O)C1CCN(C(=O)N2CCOc3ccc(Cl)cc32)CC1	0%	x	x	i	i	-2%
Clc1ccc(C2=CC(c3ccco3)n3ncnc3N2)cc1 (stereo not given)	u	0%	-20%	i	i	32µM*
N#Cc1ncc(Cc2ccccc2)nc1C#N	14µM*	2%	12%	i	i	-3%
O=C(C1CCCN(S(=O)(=O)c2cccc3nsnc23)C1)N1CCN(c2cccc(Cl)c2)CC1 (stereo not given)	11%	x	x	i	i	-1%
COC(=O)CCCn1c(C)cc(C(=O)CCl)c1C	20µM*	2%	-35%	i	i	2%
O=C(CSc1ccc(C(F)(F)F)cc1[N+](=O)[O-])Nc1ccc2ccccc2c1	8%	-1%	4%	i	i	28µM*
COC(=O)c1cc(OC)c(OC)cc1NC(=O)C(C)Sc1ccc(C)cc1 (stereo not given)	-1%	0%	19%	u	i	-9%
N/C(=N\OC(=O)c1ccc2ccccc2c1)c1ccccn1	-13%[0.397 µM]	1%	-7%	i	i	x
Cc1cccc(Nc2nc(NCc3ccco3)nc(N3CCOCC3)n2)c1	13µM*	0%	13%	i	i	-1%
COc1ccc(-n2nc([N+](=O)[O-])c(=NC3CCN(Cc4ccccc4)CC3)n2O)cc1	-4%[0.397 µM]	0%	4%	i	i	x
Cc1ccc2nc(N(Cc3cccnc3)C(=O)c3cccs3)sc2c1	1%	x	x	i	i	38%
CN1CCN(c2ccc(-c3ccc4ccccc4n3)cc2)CC1	-53%	1%	-40%	i	i	x
SMILES	TDP43 rescue	MmCpn inh	aSyn rescue	FUS suppressor	Abeta rescue	ClpP mod
Cc1ccc(-n2c(SCC(N)=O)nnc2-c2ccc(S(=O)(=O)N3CCCCC3)cc2)c(C)c1	-7%	1%	-2%	i	i	25µM*
CCOC(=O)/C(=C\c1ccc(Cl)cc1)c1nc2sc(C)c(C)c2c(=O)[nH]1	18µM*	-3%	-54%	i	i	-2%
CCCCOC(=O)c1ccc(NC(=O)c2csnn2)cc1	14%	x	x	i	i	-1%
O=Cc1cccc(C=O)c1	x	x	x	x	x	-1%
O=C(Nc1ccc(Oc2ccccc2)cc1)c1ccc(F)c(S(=O)(=O)N2CCN(c3cccc(Cl)c3)CC2)c1	-1%	x	x	i	i	-10%
CCOc1cc(S(=O)(=O)NC2CC2)c(OCC)cc1-n1cnnn1	-10%	-3%	0%	i	i	32µM*
CCOC(=O)c1ccc(NC(=O)c2sc3nc(N4CCOCC4)c4c(c3c2N)CCCC4)cc1	18%	-1%	11%	i	i	4%
COc1ccc(-c2cc(-c3ccc(C)cc3)nc3c2COc2ccccc2-3)cc1	4%	x	x	i	i	4%
Nc1ncnc2c1ncn2[C@@H]1O[C@H](COP(=O)(O)OP(=O)(O)OP(=O)(O)OP(=O)(O)OC[C@@H]2O[C@H](n3cnc4c(N)ncnc43)[C@@H](O)[C@H]2O)[C@@H](O)[C@H]1O	x	x	7.3µM*	x	x	x
Fc1cccc(CNc2ncnc3ccc(-c4cccc(Cl)c4)cc23)c1	x	0%	x	x	x	x
CSc1ccc(C2=CC(=O)C[C@H](c3ccc(F)cc3)C2)cc1	22µM*	-8%	6%	i	i	-18%
Cc1ccccc1C(=O)N1CCN(c2ncnc3c2cnn3-c2ccccc2)CC1	14µM*	0%	u	u	i	-13%
COc1ccc(CC(=O)Nc2ccc(-c3cn4ccc(C)cc4n3)cc2)cc1	-7%	-1%	-12%	i	i	16µM*
Cn1ncc2c(N3CCN(c4ccc(F)cc4)CC3)ncnc21	u	x	x	i	i	0%
Nc1nc(Nc2ccccc2)nc(NCc2ccco2)c1[N+](=O)[O-]	20µM*	1%	10%	i	i	-1%
CN(C)S(=O)(=O)Oc1ccsc1C(=O)Nc1cccc(Cl)c1	13µM*	0%	-9%	i	i	2%
O=C1CSC(=Nc2ccccc2Cl)N1	18%	-3%	6%	i	i	0%
O=S(=O)(c1cccc2nsnc12)N1CCN(c2ccccc2F)CC1	16µM*	-1%	14%	i	i	x
CC(=O)NS(=O)(=O)c1cccnc1Nc1cccc(Cl)c1C	20%	1%	-6%	i	i	1%

Screens: PubChem, National Center for Advancing Translational Sciences (NCATS)
